# Results reported in PubChem BioAssay AID1456 (Vanderbilt High Throughput Screening Facility, 2008).
# Screen size: about 190,000 compounds; about 4,100 (2.2%) were called active. The entries come from a sample that favours actives as a whole. A number with no mark means an inactive call.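 The calls were made as follows: active = thallium flux slope and its plate-corrected score both differing from the plate sample mean at a set confidence after two filtering rounds, in either direction; inactive = the rest.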
# Target: Solute carrier family 12 member 5 (Homo sapiens) (UniProt Q9H2X9)
# Experiment: KCC2 cotransporter modulators, thallium flux, primary screen, cell-based, HEK293 KCC2, FluoZin-2 fluorescence, MLSMR (AID 1456);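 also: slope of fluorescence scaled to starting intensity during 10 to 20 s after thallium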
# Settings: KCC2 cells, thallium flux FluoZin-2 fluorescence; at 10 µM
# Solute carrier family 12 member 5 (Homo sapiens), sequence (Q9H2X9 whole entry, looked up): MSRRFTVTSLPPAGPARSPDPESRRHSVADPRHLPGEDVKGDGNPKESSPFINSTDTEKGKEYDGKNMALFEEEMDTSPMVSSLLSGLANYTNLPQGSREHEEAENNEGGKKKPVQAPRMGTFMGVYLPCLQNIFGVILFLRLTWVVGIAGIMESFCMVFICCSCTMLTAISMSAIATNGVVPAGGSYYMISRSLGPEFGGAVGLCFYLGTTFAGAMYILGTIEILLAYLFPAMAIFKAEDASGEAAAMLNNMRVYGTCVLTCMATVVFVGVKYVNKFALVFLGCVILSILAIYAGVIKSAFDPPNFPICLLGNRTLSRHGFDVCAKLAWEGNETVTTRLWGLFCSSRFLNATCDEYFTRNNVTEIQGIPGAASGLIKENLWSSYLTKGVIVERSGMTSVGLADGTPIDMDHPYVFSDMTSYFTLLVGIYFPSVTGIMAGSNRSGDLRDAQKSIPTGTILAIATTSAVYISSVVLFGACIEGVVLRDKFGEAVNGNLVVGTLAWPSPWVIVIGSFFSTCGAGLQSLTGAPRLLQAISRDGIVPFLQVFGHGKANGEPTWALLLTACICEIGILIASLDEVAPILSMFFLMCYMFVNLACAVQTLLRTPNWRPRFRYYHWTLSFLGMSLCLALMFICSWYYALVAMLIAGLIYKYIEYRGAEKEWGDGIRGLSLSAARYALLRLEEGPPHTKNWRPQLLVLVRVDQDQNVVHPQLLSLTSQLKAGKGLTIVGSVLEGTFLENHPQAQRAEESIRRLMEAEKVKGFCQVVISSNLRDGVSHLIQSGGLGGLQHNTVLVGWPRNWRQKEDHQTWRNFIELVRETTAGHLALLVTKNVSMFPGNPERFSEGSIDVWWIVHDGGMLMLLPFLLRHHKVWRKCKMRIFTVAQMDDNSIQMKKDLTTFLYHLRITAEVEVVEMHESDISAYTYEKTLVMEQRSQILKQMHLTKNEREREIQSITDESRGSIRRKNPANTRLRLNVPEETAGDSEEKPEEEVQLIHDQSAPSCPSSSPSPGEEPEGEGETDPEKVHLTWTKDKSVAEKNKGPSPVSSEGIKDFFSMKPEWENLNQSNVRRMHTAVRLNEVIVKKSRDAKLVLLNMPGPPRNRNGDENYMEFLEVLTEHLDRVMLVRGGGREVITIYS
row,Compound,B-score of Tl+ flux slope (higher = more flux/activation; lower = inhibition)
1,O=[N+]([O-])c1ccc2c(c1)C(O)n1nc(-c3ccccc3)nc1S2 (configuration not stated),0.824
2,CC1Cc2ccccc2N1S(=O)(=O)c1ccc(Cl)nc1 (configuration not stated),-1.44
3,O=C(CSc1nnnn1-c1ccc(O)cc1)c1ccc(F)cc1,-0.119
4,CCOC(=O)N1CCN(c2c(NCCN3CCN(c4ccccc4F)CC3)c(=O)c2=O)CC1,0.85
5,O=C(Nc1nnc(C2CC2)s1)C1=NN(C2CCS(=O)(=O)C2)C(=O)CC1 (configuration not stated),0.0275
6,CCOC(=O)c1ccccc1N1C(=O)C2Sc3[nH]c(=O)sc3C(/C=C/c3ccccc3)C2C1=O (configuration not stated),-6.82 (active)
7,COCCN1C2=C(COC(C)(C)C2)C(=S)NC1c1ccccc1 (configuration not stated),-0.146
8,Cn1nc(C(F)(F)F)c(-c2ccc(F)cc2)c1NC(=O)CSCC(=O)O,0.439
9,CCC(=O)NC(=Nc1nc2ccccc2s1)NC(=O)CC,41 (active)
10,COc1ccccc1-n1cnc2cc(C(=O)NCC3CCCO3)ccc21 (configuration not stated),0.84
11,O=c1c(-c2ccc(Cl)cc2)[n+]([O-])c2ccccc2n1OCc1nc2ccccc2[nH]1,2.99
12,CC(CC(=O)N1CCN(c2ccccc2)CC1)c1ccccc1 (configuration not stated),-0.358
13,COc1ccc(/C=N/n2nnnc2N)cc1OC,0.513
14,O=c1[nH]c2cccnc2n1-c1ccc([N+](=O)[O-])cc1,1.09
15,CCOc1cccc(C(=O)Nc2nnc(-c3cccs3)s2)c1,-0.21
16,CN(C)C(=O)c1nc2ccc(Cl)cn2c1CNCc1cccc(OC(F)(F)F)c1,-0.562
17,Cc1ccc(C(=O)NC(=S)Nc2ccccc2C)cc1,26.9 (active)
18,COc1cccc(-c2nnc(NC(=O)c3ccc(S(=O)(=O)N(CC(C)C)CC(C)C)cc3)o2)c1,18.6 (active)
19,CC1CN(/C=C/C(=O)C(F)(F)F)CC(C)O1 (configuration not stated),1.01
20,COc1ccc(NC(=O)C2=C(C)NC(=O)NC2c2ccccc2[N+](=O)[O-])cc1 (configuration not stated),-1.15
21,O=C1c2cccc3c([N+](=O)[O-])ccc(c23)C(=O)N1CC1CCCO1 (configuration not stated),-3.38

row,Compound,B-score of Tl+ flux slope (higher = more flux/activation; lower = inhibition)
1,COc1ccc(-n2c(C)nc3c(cnn3-c3ccccc3)c2=O)cc1,-0.335
2,O=C(Nc1nnc(CCN2CCCCC2)s1)c1cccc(Cl)c1,0.116
3,O=C(Cn1cnc2ccccc2c1=O)Nc1cccc(S(=O)(=O)N2CCCCC2)c1,0.0725
4,c1ccc2c(C[n+]3csc4ccccc43)cccc2c1,4.99 (active)
5,CC(=O)Nc1cccc(NC(=O)c2c(-c3ccccc3)noc2C)c1,-0.00829
6,CC1CCCC(C)N1CCCNC(=O)c1cc2c(=O)n(C)c3ccccc3c2n1C (configuration not stated),-1.27
7,C/C=N/N(c1ccccc1)c1ccccc1,0.121
8,COc1ccc(S(=O)(=O)Nc2cccnc2)c(Cl)c1Cl,0.54
9,COc1ccc(OCCC(=O)c2ccc(OC)cc2)cc1,0.534
10,O=C(COC(=O)c1ccc(Oc2ccccc2)cc1)Nc1nnc(-c2ccccc2)o1,42.1 (active)
11,CS(=O)(=O)N(CC(=O)Nc1ccc(Cl)c(Cl)c1)C1CCCCC1,-0.64
12,OCCCC1CCCCN1Cc1nc(Cc2ccccc2Cl)no1 (configuration not stated),-0.7
13,COc1cccc(CNC(=O)Cc2csc(Nc3nc(=S)[nH]c4ccccc34)n2)c1,16.7 (active)
14,CC(OC(=O)c1ccccc1N1C(=O)C2C3CCC(C3)C2C1=O)C(=O)c1ccccc1 (configuration not stated),0.138
15,O=C1CSC(=S)N1/N=C/c1ccc(O)c([N+](=O)[O-])c1,0.571
16,S=c1[nH]nc(-c2cc(-c3ccsc3)n[nH]2)n1-c1ccccc1,-0.815
17,COc1ccc(C(=O)C2CCCN(C(=O)c3cnsn3)C2)c(C)c1 (configuration not stated),-0.0096
18,CCCCNC(=O)c1ccc(-n2c(=S)[nH]c3ccccc3c2=O)cc1,1.81
19,CCOc1cc2[nH]c(=O)n(CCC(=O)NCc3ccc(OC)cc3)c(=O)c2cc1OCC,0.0101
20,O=C(O)CC1(CC(=O)Nc2cccc(C(F)(F)F)c2)CCCC1,-1.45
21,CCOC(=O)c1ccc(NC(=O)CSc2ncccn2)cc1,1.85

row,Compound,B-score of Tl+ flux slope (higher = more flux/activation; lower = inhibition)
1,Cc1onc(-c2ccccc2)c1C(=O)N=C(N)c1ccc(Cl)cc1,1.42
2,S=c1[nH]nc(CSCc2ccc(Cl)cc2Cl)n1-c1ccccc1,38.3 (active)
3,Oc1ccc2ccccc2c1C=Nc1ccccc1,-0.244
4,c1ccc2c(NC3C4CC5CC(C4)CC3C5)nc(N3CCOCC3)nc2c1 (configuration not stated),-0.0419
5,COc1ccc(/C=N/NS(=O)(=O)c2ccc(NC(C)=O)cc2)cc1,0.538
6,CC1CCCCN1S(=O)(=O)c1ccc(C(=O)Nc2nnc(-c3cccs3)o2)cc1 (configuration not stated),6.64 (active)
7,Fc1ccc(COc2cccc(-c3n[nH]c(=S)o3)c2)cc1,69.9 (active)
8,CN(C)S(=O)(=O)c1cccc(C(=O)Nc2cccnc2)c1,0.857
9,CN(C)S(=O)(=O)c1cccc(NC(=S)N/N=C/C(=O)c2ccccc2)c1,6.68 (active)
10,CCN(CC)CCCSc1nc2ccccc2s1,-0.568
11,O=C(Cc1c(F)cccc1Cl)Nc1ncc([N+](=O)[O-])s1,-1.12
12,C=CCn1c(=S)[nH]c2scc(-c3ccco3)c2c1=O,111 (active)
13,CCCCn1c(=S)[nH]c2ccccc2c1=O,92.1 (active)
14,S=C(NNC(=S)NC1CC2CCC1C2)NC1CC2C=CC1C2 (configuration not stated),0.801
15,Cc1ccc(NS(=O)(=O)c2ccc(N/N=C/c3ccccc3OCC(=O)O)c([N+](=O)[O-])c2)c(C)c1,-0.087
16,O=C(CN1CCCC1)N1CCN(c2ccccc2)CC1,0.962
17,Cc1ccc(S(=O)(=O)/N=C(/NC(=S)Nc2c(C)n(C)n(-c3ccccc3)c2=O)c2ccccc2)cc1,-0.219
18,CCN(CC)CCn1cnc2c1c(=O)n(CCOC(=O)c1cc(OC)c(OC)c(OC)c1)c(=O)n2C,-0.175
19,O=C(Nc1nc2ccc([N+](=O)[O-])cc2s1)c1ccncc1,0.253
20,Cn1nccc1NS(=O)(=O)c1ccc(F)cc1,0.158
